ADAM17 inh: inhibitors of human ADAM17 | recombinant ADAM17, EDANS/DABCYL FRET peptide cleavage | inhibition, % at 6.95 µM | 370,000 compounds, 0.83% hits;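 active means inhibition above the mean of compounds lying between control limits plus 3 SD, set per campaign, cut at about 8.5% in these data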;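 further: 0% = DMSO-only wells as the low control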
rCAG binder: r(CAG) repeat RNA binding. TO-PRO-1 dye displacement fluorescence. inhibition, % at 3 µM. 370,000 compounds, 1.3% hits;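 active means inhibition above the plate cutoff, the mean of all test compounds on that plate plus 3 SD, cut at about 35% in these data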;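 further: 0% = DMSO alone and 100% = 100 µM mitoxantrone as full dye displacement; higher means more dye released from RNA so lower well fluorescence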
ADAM10 inh: ADAM10 inhibition, QFRET primary screen; recombinant ADAM10, EDANS/DABCYL FRET peptide cleavage, 3 h; O14672; inhibition, % at 7 µM; 370,000 compounds, 0.62% hits;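 active means inhibition above a per-campaign cutoff equal to the mean of compounds falling between control-based bounds plus 3 SD, cut at about 20% in these data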;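 further: 0% = DMSO wells while the 100% control is not disclosed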
AHR activator: activators of human aryl hydrocarbon receptor | AHR-responsive luciferase reporter cells, luminescence | activation, % at 5 µM | 320,000 compounds, 2.5% hits | AID 2796; in the data active means activation above about 47%;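 further: 0% = vehicle wells and 100% = reference agonist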
Target sequence (P35869 whole entry, looked up): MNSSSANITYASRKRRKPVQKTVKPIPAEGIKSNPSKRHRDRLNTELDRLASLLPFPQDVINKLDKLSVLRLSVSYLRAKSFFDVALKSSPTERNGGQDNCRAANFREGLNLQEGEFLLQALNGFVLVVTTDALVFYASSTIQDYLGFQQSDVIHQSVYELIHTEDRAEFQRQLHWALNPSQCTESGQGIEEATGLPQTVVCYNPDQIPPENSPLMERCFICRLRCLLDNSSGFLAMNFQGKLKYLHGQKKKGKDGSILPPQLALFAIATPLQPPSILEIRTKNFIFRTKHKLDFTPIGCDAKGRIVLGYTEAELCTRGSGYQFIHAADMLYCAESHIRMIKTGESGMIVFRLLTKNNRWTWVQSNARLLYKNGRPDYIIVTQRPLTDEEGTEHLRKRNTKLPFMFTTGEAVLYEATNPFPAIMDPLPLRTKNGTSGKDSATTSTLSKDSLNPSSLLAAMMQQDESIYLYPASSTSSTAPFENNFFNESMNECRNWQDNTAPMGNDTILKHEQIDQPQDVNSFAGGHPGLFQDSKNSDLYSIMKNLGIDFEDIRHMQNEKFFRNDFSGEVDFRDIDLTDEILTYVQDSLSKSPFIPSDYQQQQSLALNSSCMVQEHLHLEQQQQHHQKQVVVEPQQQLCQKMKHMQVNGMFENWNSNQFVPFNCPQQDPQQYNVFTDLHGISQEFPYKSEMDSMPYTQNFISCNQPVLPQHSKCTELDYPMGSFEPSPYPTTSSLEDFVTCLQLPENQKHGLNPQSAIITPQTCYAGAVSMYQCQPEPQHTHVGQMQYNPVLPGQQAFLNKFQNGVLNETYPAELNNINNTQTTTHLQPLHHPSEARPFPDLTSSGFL
NR3A LBD binder: NR3A (human) ligand-binding domain modulation; NR3A LBD differential scanning fluorimetry, Tm shift; 0% = protein alone, 100% = glycine-bound protein; Tm shift relative to glycine control, % at 25 µM; 340,000 compounds, 2.5% hits; AID 1259313;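 active means melting temperature shift of at least 10% of the positive control shift, at one fixed dose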
proKLK7 act: proKLK7 (human) activation, primary screen. purified proKLK7, EDANS-DABCYL substrate fluorescence; 100% is mature enzyme control, 0% vehicle. activation, % at 7 µM. 370,000 compounds, 0.9% hits. AID 652039;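 active means activation above the mean of all tested compounds plus 3 SD, computed per campaign excluding outliers beyond control limits, cut at about 13% in these data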
rCAG binder conf: r(CAG) RNA repeat binding, confirmation; shares compounds with rCAG binder; TO-PRO-1 dye displacement fluorescence; inhibition, % at 3 µM; 4,300 compounds, 70% hits; AID 652065;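 active means inhibition above a per-plate cutoff, the mean inhibition of sample wells plus 3 SD, cut at about 35% in these data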;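 further: loss of TO-PRO-1 fluorescence as compound displaces dye from 1x1 AA loop RNA; 0% = DMSO only wells and 100% = 100 µM mitoxantrone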
dCAG dye counter: counter-screen for rCAG RNA binders: DNA CAG dye complex inhibitors | AID 652068 | d(CAG) DNA oligo TO-PRO-1 dye displacement, fluorescence | shares compounds with rCAG binder | inhibition, % at 3 µM | 4,300 compounds, 94% hits;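 active means inhibition above its plate's cutoff, the mean test-well inhibition plus 3 SD, cut at about 4.8% in these data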;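 further: 0% = DNA dye mix with DMSO and 100% = 100 µM mitoxantrone; hits displace the dye from DNA and so lower well fluorescence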
dCAG dye DR: disrupts DNA CAG TO-PRO-1 complex in dose response. shares compounds with rCAG binder. IC50, µM. 250 compounds, 20% hits. DNA CAG/GTC duplex TO-PRO-1 dye displacement fluorescence; in the data active means IC50 below about 10 µM
* = called active by the depositor; / = no result given. Compounds with a hit are over-represented: about 7% of the library has one in this group of screens.

SMILES	ADAM17 inh	rCAG binder	ADAM10 inh	AHR activator	NR3A LBD binder	proKLK7 act	rCAG binder conf	dCAG dye counter	others
Cn1c(=O)c(=O)n(C)c2cc(S(=O)(=O)N3CCN(Cc4ccc(F)cc4)CC3)ccc21	3.8	9.2	-1.6	/	/	-0.2	/	/
O=C(CSc1nnc(COc2ccccc2)n1-c1ccc(Cl)cc1)Nc1ccc2c(c1)OCCO2	6.9	7.5	17.5	/	/	0.3	/	/
O=C1CS/C(=N/N=C/c2ccc(OS(=O)(=O)c3ccccc3)cc2)N1	-1.9	39.9*	4.7	-1.9	-8.3	-0.2	37.8*	9.7*
O=C(O)Cn1c(O)c(C=Nc2ccccc2)sc1=S	-6.1	-1.3	0.1	3.5	0.5	0.2	/	/
COc1ccc([C@@H]2CC=C(C(=O)O)[C@H](c3ccc(C(C)(C)C)cc3)N2S(=O)(=O)c2ccc(C)cc2)cc1OC	0.9	67.3*	1.4	-0.3	4.7	0.0	65.8*	28.4*
CC1=CC(C)(C)NC(=S)N1c1cccc2cc(S(=O)(=O)O)ccc12	-10.4	43.4*	-13.2	0.9	3.2	0.1	87.1*	57.6*
Cn1c(=O)c2[nH]c(N=NN3CCCCC3)nc2n(C)c1=O	-1.4	2.7	2.3	/	5.5	0.1	/	/
COc1ccc(C(C)=NNc2ccc([N+](=O)[O-])cc2S(=O)(=O)Nc2ccccc2C(=O)O)c(OC)c1	0.7	76.8*	-8.2	0.3	9.1	-0.1	93.0*	78.2*
C=CCN1C(=O)[C@H](CC(=O)NCCCCc2ccccc2)[C@@]2(C(=O)OCC)CCCC=C12	-2.6	1.3	-0.6	/	/	1.1	/	/
CCOC(=O)c1c(N2C(=O)Nc3ccccc3N2O)sc2c1CCCC2	0.4	37.7*	2.1	3.0	-0.1	0.0	30.4	6.7*
CCOc1ccc(C=Nn2c(-c3cccc(OC(C)C)c3)n[nH]c2=S)cc1	4.7	44.3*	2.2	/	/	-0.8	46.2*	11.4*
FC(F)(F)c1ccc(/C=N/n2c(COc3ccccc3)n[nH]c2=S)cc1	-1.3	50.6*	-3.3	0.9	5.7	0.1	37.2*	8.5*
CC(O)(c1ccc(F)c(F)c1)c1nc(-c2cnc3ccccc3c2)cs1 (stereo not given)	5.4	1.7	-0.1	/	/	0.4	/	/
c1ccc(Nc2ncnc3c2oc2ccccc23)cc1	-4.1	0.6	-11.1	29.2	-7.5	0.0	/	/
Cc1c(NS(=O)(=O)c2ccc(Br)cc2)c(=O)n(-c2ccccc2)n1C	3.3	-3.5	0.6	-0.2	-2.8	-0.2	/	/
Cc1ccc(O)c(N=CC2=C(O)c3ccccc3C2=O)c1	1.5	50.5*	5.4	78.4*	-12.1	0.2	41.6*	18.4*
O=C(O)CC(NC(=O)C1c2ccccc2Oc2ccccc21)c1ccc(OC2CCCC2)cc1 (stereo not given)	2.8	50.5*	-0.5	-0.2	2.5	-0.5	48.4*	12.1*
CC1CCc2nc(NC(=O)Cc3cccs3)sc2C1 (stereo not given)	-3.6	-3.8	8.9	-6.0	-3.1	0.1	/	/
CCN(CC)S(=O)(=O)c1ccc(N2CCCC2)c(NC(=O)c2nn(C)c(=O)c3ccccc23)c1	-2.8	6.8	0.4	-0.4	-0.9	0.7	/	/
O=C(O)CCNc1nc(-c2ccccc2)nc2ccccc12	-1.6	6.7	8.9	15.5	3.1	1.1	/	/
O=C(CN1C(=O)N/C(=C\c2ccccc2OCc2ccc(C(=O)O)cc2)C1=O)Nc1ccc(F)cc1	-4.9	59.0*	-9.6	2.8	-13.2	-0.9	43.0*	12.9*
COc1ccc(NS(=O)(=O)c2ccc(O)c(NC(=O)c3ccc(S(=O)(=O)N4CCCCCC4)cc3)c2)cc1	0.4	67.8*	-1.7	-2.5	16.1*	1.0	77.6*	39.1*
Cc1ccc(S(=O)(=O)NC(=O)c2cc(C)n(-c3ccc(N(C)C)cc3)c2C)cc1	-0.1	27.9	1.8	4.2	4.2	0.7	/	/

Source: PubChem BioAssay
